Bioassay records deposited in PubChem by National Center for Advancing Translational Sciences (NCATS).
Six1-Eya2 blk: qHTS Assay for Inhibitors of the Six1/Eya2 Interaction; Homeobox protein SIX1 (Homo sapiens) + Protein phosphatase EYA2 (Homo sapiens), …; AlphaScreen GST-Six1/His-Eya2 binding, biochemical; hits give low values; activity change, % (no concentration beside the values); 360,000 compounds, 0.56% hits; AID 651725, 2012; in the data active = activity change below about -65%; inconclusive = mostly about -30% to -63%
Target sequence (O00167 whole entry, looked up): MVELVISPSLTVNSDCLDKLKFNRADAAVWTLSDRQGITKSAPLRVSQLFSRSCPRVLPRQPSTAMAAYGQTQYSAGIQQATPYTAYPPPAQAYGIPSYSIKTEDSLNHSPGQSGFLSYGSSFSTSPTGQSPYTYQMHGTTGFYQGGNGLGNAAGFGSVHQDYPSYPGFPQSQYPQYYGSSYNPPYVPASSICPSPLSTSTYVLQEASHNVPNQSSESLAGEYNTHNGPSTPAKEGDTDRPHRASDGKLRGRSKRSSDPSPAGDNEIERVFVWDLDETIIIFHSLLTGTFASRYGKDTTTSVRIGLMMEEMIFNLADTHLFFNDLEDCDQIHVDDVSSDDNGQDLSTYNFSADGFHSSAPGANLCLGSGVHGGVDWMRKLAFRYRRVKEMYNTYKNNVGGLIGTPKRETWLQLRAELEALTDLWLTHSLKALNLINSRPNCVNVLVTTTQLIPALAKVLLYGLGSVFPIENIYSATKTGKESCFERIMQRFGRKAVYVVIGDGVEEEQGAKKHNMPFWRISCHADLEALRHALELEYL
Target sequence (Q15475 whole entry, looked up): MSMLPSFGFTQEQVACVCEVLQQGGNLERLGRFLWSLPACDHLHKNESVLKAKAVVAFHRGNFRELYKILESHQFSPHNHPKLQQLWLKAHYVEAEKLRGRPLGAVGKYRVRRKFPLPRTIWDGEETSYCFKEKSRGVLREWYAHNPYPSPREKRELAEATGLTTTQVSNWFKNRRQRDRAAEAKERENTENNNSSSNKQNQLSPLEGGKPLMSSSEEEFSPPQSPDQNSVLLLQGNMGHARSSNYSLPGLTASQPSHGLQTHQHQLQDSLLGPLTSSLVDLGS
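AlphaScreen with GST-Six1 and His-Eya2 (5X mix: 250 nM and 500 nM), glutathione donor and nickel acceptor beads; buffer 50 mM Tris pH 8.0, 300 mM NaCl, 1 mM TCEP; 1 h at 37 C in the dark.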
IL-1B inflam inh: qHTS for Inhibitors of Inflammasome Signaling: IL-1-beta AlphaLISA Primary Screen; THP-1 LPS/ATP IL-1B secretion, AlphaLISA, 16 h; hits give low values; activity change, % at 57.5 µM; 360,000 compounds, 4.7% hits; in the data active = activity change below about -50%; inconclusive = mostly about -30% to -49%
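Secreted IL-1B measured by AlphaLISA bead assay after 16 h compound exposure of THP-1 cells; compounds (final up to 57.5 uM) added 1 h before LPS (250 ng/mL) and ATP (1.25 mM) stimulation; lower signal means less secretion.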
TDP1 inh: qHTS Assay for Inhibitors of Tyrosyl-DNA Phosphodiesterase (TDP1). Tyrosyl-DNA phosphodiesterase 1 (Homo sapiens), Q9NUW8. recombinant TDP1, AlphaScreen DNA substrate cleavage. Potency, µM (doses to about 130 µM), inactives show top-dose activity change, negative = inhibition, hits mostly inhibitors. 350,000 compounds, 0.28% hits. AID 485290, 2010; also: potency is read from the fitted curve at half-maximal effect; nearly all actives have a fitted effect of over 40% in size
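Enzyme-compound mixtures sat 15 min at room temperature, followed by a 5 min reaction with 15 nM final substrate and 10 min with AlphaScreen beads. Recombinant human Tdp1 was used at 1 nM final.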
CtBP-E1A inh: qHTS Assay for Inhibitors of the CtBP/E1A Interaction; activity change, % (test concentration not listed); 340,000 compounds, 0.49% hits; AID 651724, 2012; CtBP / adenovirus E1A interaction (AlphaScreen); AlphaScreen GST-E1A/His-CtBP binding, 1536-well; hits give low values; in the data active = activity change below about -65%; inconclusive = mostly about -30% to -63%
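Homogeneous bead-based format: GST-tagged E1A captured on glutathione donor beads, His-tagged CtBP on nickel acceptor beads; compounds precede bead addition by 2 h at 37 °C.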
TDP1 cell CPT: qHTS for Inhibitors of human tyrosyl-DNA phosphodiesterase 1 (TDP1): qHTS in cells in presence of CPT | chicken DT40 Tdp1-/-;hTDP1 cells + 20 nM CPT, ATP luminescence, 48 h | Potency, µM (highest dose often 46.2 µM), without a hit: at the top dose activity change, negative = growth inhibition, usual class: inhibitors | 420,000 compounds, 12% hits | AID 686979, 2013; also: potency is read from the fitted curve at half-maximal effect; nearly all actives have a fitted effect of over 55% in size
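Chicken DT40 Tdp1-/- cells stably complemented with human TDP1 were seeded at 400 cells/well in medium containing 20 nM camptothecin, exposed to pin-transferred compounds, and grown at 37 °C for at least 48 hr. Viability was read as ATP luminescence.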
DT40 TDP1 no CPT: qHTS for Inhibitors of human tyrosyl-DNA phosphodiesterase 1 (TDP1): qHTS in cells in absence of CPT; AID 686978, 2013; DT40 Tdp1-/- hTDP1 cells, no CPT, ATP luminescence, 48 h; Potency, µM (titrated, usually from 46.2 µM), without a hit: at the top dose activity change, negative = growth inhibition, usual class: inhibitors; 420,000 compounds, 15% hits; also: potency is read from the fitted curve at half-maximal effect; nearly all actives have a fitted effect of over 55% in size
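DT40 Tdp1-/-;hTDP1 cells, no CPT (DMSO vehicle only), 400 cells/well; compounds pin-transferred; ≥48 hr, 37 °C; CellTiter-Glo 30 min RT dark, luminescence read.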
The depositor's hits bear a star; i = inactive; ? = inconclusive; · = no result shown; [ ] = remark or other dose. A selection: hits, their analogues and other compounds. The true share with any hit is near 18%. Unless noted, calls follow the shape of the dose curve; as a rule, active = well fitted curve in the direction sought with a large enough effect; inconclusive = small, poorly fitted or top-dose-only effect, or another doubt; inactive = no such curve, though single readings can be large; an effect the other way counts as inactive or inconclusive. % is scaled to controls: 0 for no effect and ±100 for the full control effect.

SMILES	Six1-Eya2 blk	IL-1B inflam inh	TDP1 inh	CtBP-E1A inh	TDP1 cell CPT	DT40 TDP1 no CPT
CCOC(=O)C(C)n1cnc2c(nnn2-c2ccc(C)cc2)c1=O (configuration not stated)	4.0	0.0	6.0%	3.3	-7.0%	-15.7%
N#Cc1ccc(-c2ccc(OCC(O)CN3CCCCC3)cc2)cc1 (configuration not stated)	10.0	?	·	-1.4	23.1µM*	?
Cc1ccc(-c2cn3c(n2)sc2cc(C(=O)NCCCc4ccccc4)ccc23)c(C)c1	·	·	5.2%	·	23.1µM*	18.4µM*
Cc1ccccc1Nc1sc(C(=O)c2ccc(F)cc2)c(N)c1C(=O)NCCc1ccccc1	·	·	12.2%	·	?	18.4µM*
Cc1ccc(NC(=O)CSCC(=O)Nc2ccc(S(=O)(=O)N3CCCC3)cc2)cc1	0.0	1.7	0.2%	0.3	-4.3%	?
Clc1ccc(C[n+]2cc(-c3ccccc3)n3c2CCC3)cc1Cl	0.9	-66.5*	2.3%	2.0	6.51µM*	3.66µM*
CS(=O)(=O)c1ccccc1-c1nc(-c2cc(C(F)(F)F)cc(C(F)(F)F)c2)no1	5.9	7.5	2.0%	5.4	?	-4.1%
Oc1nc(Nc2ccc(F)cc2)sc1/C=C1\C=Nc2ccccc21	-10.0	-78.1*	1.2%	-9.3	?	-29.6%
C=CCOc1ccc(CN(C)CC(=O)Nc2ccccc2[N+](=O)[O-])cc1	?	7.5	8.0%	1.8	?	20.6µM*
O=C(Nc1cccc(-c2cn3cccnc3n2)c1)c1ccc2c(c1)OCO2	?	0.0	·	?	-18.0%	?
Cc1cc(NC(=O)CCCSc2nc(-c3ccco3)cc(C(F)(F)F)n2)n(-c2ccccc2)n1	-10.0	-27.1	4.7%	0.4	?	20.6µM*
COc1ccccc1NC(=O)C1CCN(S(=O)(=O)c2cccs2)CC1	0.2	2.2	0.6%	11.8	-4.6%	-6.6%
CCCCN(CCCC)CCNC(=O)CSCc1ccc(C)cc1	-11.9	-8.7	0.0%	-3.4	25.9µM*	20.6µM*
CCOC(=O)c1c(NC(=O)COc2ccccc2F)sc2c1CCCC2	·	·	1.9%	·	?	?
O=C(/C=C/c1ccccc1)CC(=O)c1ccccc1	0.2	-17.7	·	3.8	?	?
COc1cc(/C=C(\C#N)C(=O)Nc2ccccn2)ccc1O	-14.1	-3.5	2.5%	-10.2	-0.5%	-11.2%
O=c1ccc2ccccc2c2ccccc12	10.7	-115.4*	·	-17.6	2.91µM*	2.59µM*
O=C(Nc1ccc(F)cc1)N1CCC(c2nc3c(nnn3Cc3cccc(Cl)c3)c(=O)[nH]2)CC1	-6.1	-25.6	3.9%	-4.4	-9.4%	-24.9%
COc1ccc(-c2cc3nc(C)c(CCC(=O)N4CCN(c5cccc(Cl)c5)CC4)c(C)n3n2)c(OC)c1	·	·	0.0%	·	2.59µM*	5.8µM*
C=C1CCC[C@]2(C)C[C@H]3OC(=O)C(CNC(C)CCCC(C)C)[C@H]3CC12 (some centres not stated)	8.7	-98.6*	·	4.6	?	20.6µM*
C[C@@H]1CC[C@H](O)/C=C/C(=O)O[C@H](C)CC[C@H](O)/C=C/C(=O)O1	0.8	-4.4	·	10.4	5.17µM*	5.17µM*
COc1ccc(Cl)cc1NC(=O)CN(C)C1CCCCC1	-15.4	-11.1	6.6%	-1.6	?	?
COc1ccccc1CN(C)CC(=O)c1c(C)[nH]c2ccccc12	·	·	·	·	17.8µM*	17.8µM*
COc1ccc(Cl)cc1NC(=O)CNc1ccccc1CN(C)C1CCCCC1	-0.3	-214.3*	0.0%	-4.3	?	?
Cc1ccc(S(=O)(=O)/N=C(/Nc2c(C)cccc2C)c2ccccc2)cc1	4.7	-5.9	-0.3%	5.8	-69.4%	1.64µM*
SMILES	Six1-Eya2 blk	IL-1B inflam inh	TDP1 inh	CtBP-E1A inh	TDP1 cell CPT	DT40 TDP1 no CPT
Cc1ccc(-c2csc3n[nH]c(=S)n23)cc1	4.6	0.0	-0.9%	-0.4	-23.5%	-2.3%
CC(=O)c1c(O)cc(C)n(-c2ccc(F)cc2)c1=O	-0.4	17.8	-5.4%	·	-4.4%	-29.7%
COc1ccc(C2=NN(C(=O)c3ccc(Cl)c([N+](=O)[O-])c3)C(c3ccccc3)C2)cc1 (configuration not stated)	-18.2	-14.4	7.9%	-18.6	?	?
CN1CCN(c2nc(Nc3ccc(F)cc3)nc(Nc3ccc(F)cc3)n2)CC1	-20.2	-56.4*	·	-21.8	20.6µM*	?
CCC1CN(Cc2cccc3nccnc23)Cc2cc(OC)ccc2O1 (configuration not stated)	·	·	·	·	2.4%[9.04 µM]	?
CCOc1ccc(C2=Cc3cc(OC)c(OC)cc3C(=C(Cl)Cl)O2)cc1	·	·	5.7%	·	·	·
CCn1cc(CN2CCC(n3nccc3NC(=O)C3CCCC3)CC2)c(C)n1	-0.7	6.3	0.7%	3.3	7.2%	1.9%
COCCCNC(=O)Cn1nnc(-c2ccc(NC(=O)c3cccnc3)cc2)n1	·	·	-1.2%	·	·	·
CC(/C=N/NC(=O)Cn1cnc2ccccc21)=C\c1ccccc1	-8.7	-2.7	5.7%	-18.3	23.1µM*	?
O=C1NC2(CCc3ccccc3C2)C(=O)N1CCOc1cccc(Cl)c1 (configuration not stated)	7.3	-5.6	3.2%	7.5	0.3%	-19.7%
CCCNC1=C(N(C(C)=O)c2cccc(F)c2)C(=O)c2ccccc2C1=O	-15.8	-84.5*	7.1%	-11.0	2.59µM*	2.06µM*
CCCC[C@@H]1CNCCN1CCc1cc(C(F)(F)F)cc(C(F)(F)F)c1	0.9	-61.3*	·	0.9	?	20.6µM*
CCOc1c(Cl)cc(CNCc2ccncc2)cc1OC	6.7	29.8	·	10.9	?	?
O=[N+]([O-])c1ccccc1N/N=C\c1ccccc1Cl	-17.9	-3.1	0.0%	-7.6	-16.7%	-16.1%
CCc1ccccc1NC(c1nnc(-c2cccc(F)c2)o1)c1ccc(F)cc1Cl (configuration not stated)	·	·	-2.5%	·	-14.0%	-27.0%
CC(C)n1c(SCC(=O)Nc2nc3c(s2)CCCC3)nc2c1c(=O)n(C)c(=O)n2C	-14.9	?	7.3%	-1.0	11.6µM*	2.91µM*
COc1ccccc1CCn1cnc(Cc2cccc(F)c2)c1C(C)C	-16.2	0.0	·	0.1	?	?
O=C1NC2(CCCCCC2)C(=O)N1Cc1ccc(Cl)cc1Cl	7.1	-62.7*	2.7%[0.0935 µM]	19.1	-12.5%	?
